Data from the supplement of paper PMC9135407.
Counter-ions that a name gives are not always drawn. Values without a mark were called inactive.

Test system: primary human hepatic stellate cells (donor 1)
Test: COL1A1 mRNA fold change vs DMSO (normalised to PSMB2); higher = more COL1A1 expression, active = hit call of the paper
Settings: 48 h
Experimental: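 Secondary qRT-PCR screen in primary human HSCs (donor 1), 384-well plates, with compounds dispensed in quadruplicate and incubated for 48 h. Cells-to-CT lysates were used for multiplexed TaqMan qPCR of ACTA2 or COL1A1 with PSMB2 as reference. Fold changes versus DMSO come from a linear model (Ct_gene ~ Ct_PSMB2 + plate + chemical). A hit is defined as COL1A1 and ACTA2 FC <0.5 (FDR <0.05) with PSMB2 between 0.2 and 2.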

Row | SMILES | COL1A1 mRNA fold change
1 | Cc1ccc2c(c1)c1c3n2CCNC3CCC1 (stereo unspecified) [Pirlindole mesylate] (20.6667 µM) | 0.473
2 | CCN(CC)CCNC(=O)c1c(C)[nH]c(/C=C2\C(=O)Nc3ccc(F)cc32)c1C (6.66667 µM) | 0.664
3 | CN1CCC(Nc2ncc3ncnc(Nc4ccc(F)c(Cl)c4)c3n2)CC1 [BIBX 1382 dihydrochloride] (33.3333 µM) | 0.00366
4 | c1ccc2c(NCCCCCCCNc3c4c(nc5ccccc35)CCCC4)c3c(nc2c1)CCCC3 [bis(7)-Tacrine] (3.33333 µM) | 0.0304 (active)
5 | CCN1CCC(n2cc(CNc3cc(Cl)c4ncc(C#N)c(Nc5ccc(F)c(Cl)c5)c4c3)nn2)CC1 (33.3333 µM) | 0.124
6 | O=C1NCN(c2ccccc2)C12CCN(CCCC(c1ccc(F)cc1)c1ccc(F)cc1)CC2 [Fluspirilene] (14.0333 µM) | 0.695
7 | CN1CCN(Cc2ccc(-c3cnc4[nH]cc(-c5ccc6[nH]ccc6c5)c4c3)cc2)CC1 (6.66667 µM) | 0.0518 (active)
8 | COc1cc2nc(N3CCCN(C)CC3)nc(NC3CCN(Cc4ccccc4)CC3)c2cc1OC (3.33333 µM) | 0.0424 (active)
9 | CC1(C)CC(=O)c2c(C(F)(F)F)nn(-c3ccc(C(N)=O)c(N[C@H]4CC[C@H](OC(=O)CN)CC4)c3)c2C1 (33.3333 µM) | 0.807
10 | CNC(=O)[C@@H](Cc1ccccc1)N(C)C(=O)[C@@H](Cc1ccc2ccccc2c1)N(C)C(=O)/C=C/CC(C)(C)N [Tabimorelin] (33.3333 µM) | 0.935
11 | C[C@H]1O[C@@H](O[C@H]2[C@@H](O)C[C@H](O[C@H]3[C@@H](O)C[C@H](O[C@H]4CC[C@@]5(C)[C@H](CC[C@@H]6[C@@H]5C[C@@H](O)[C@]5(C)[C@@H](C7=CC(=O)OC7)CC[C@]65O)C4)O[C@@H]3C)O[C@@H]2C)C[C@H](O)[C@@H]1O [Digoxin] (33.3333 µM) | 0.0679 (active)
